Bioassay records as filed in PubChem BioAssay.
An excerpt weighted towards active compounds, which were near 3% of everything screened.
SENP6 inh – SENP6 protease inhibition; Q9GZR1; Recombinant SENP6 catalytic domain, aminoluciferin luminescence; inhibition, % at 10 µM; 330,000 tested, 1.8% active; AID 2599;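 active = inhibition above about 50% at the single tested dose, limit read from the data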
Target sequence (Q9GZR1 628-1112 limits assumed): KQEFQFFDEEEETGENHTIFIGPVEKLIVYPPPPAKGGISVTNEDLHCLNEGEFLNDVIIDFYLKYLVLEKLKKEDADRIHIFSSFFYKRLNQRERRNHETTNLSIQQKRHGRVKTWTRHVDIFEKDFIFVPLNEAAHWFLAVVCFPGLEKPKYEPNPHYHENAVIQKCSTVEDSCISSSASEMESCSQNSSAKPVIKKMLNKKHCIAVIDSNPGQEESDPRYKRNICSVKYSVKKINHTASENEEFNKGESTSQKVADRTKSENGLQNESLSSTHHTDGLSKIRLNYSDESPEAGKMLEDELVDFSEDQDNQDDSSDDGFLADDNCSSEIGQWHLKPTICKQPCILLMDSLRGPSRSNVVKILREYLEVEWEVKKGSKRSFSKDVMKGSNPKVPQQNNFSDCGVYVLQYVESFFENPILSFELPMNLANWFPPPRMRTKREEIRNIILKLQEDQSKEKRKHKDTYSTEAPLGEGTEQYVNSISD
TRAIL sens C8 – sensitizes caspase-8 expressing cells to TRAIL; 360,000 tested, 1% active; NB7+C8 cells + TRAIL, ATPlite viability luminescence; inhibition (viability loss, TRAIL sensitization), % at 10 µM; AID 624354;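 active = compounds causing at least 50% loss of cell viability in the single-dose screen, relative to plate controls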
SENP8 block-1 – SENP8 protease inhibition. 330,000 tested, 1.2% active. inhibition, % at 10 µM. purified SENP8, Z-RLRGG-aminoluciferin cleavage, luminescence. Q96LD8; in the data active = inhibition above about 50%
Target sequence (Q96LD8 whole entry, looked up): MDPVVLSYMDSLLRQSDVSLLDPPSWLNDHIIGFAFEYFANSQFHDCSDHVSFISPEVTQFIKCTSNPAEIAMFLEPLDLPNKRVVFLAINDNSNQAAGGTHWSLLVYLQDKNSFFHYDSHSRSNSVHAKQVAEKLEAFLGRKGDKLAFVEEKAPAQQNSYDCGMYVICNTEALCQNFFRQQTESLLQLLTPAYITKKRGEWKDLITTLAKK
SENP8 block-2 – blocks human SENP8 cleavage of Nedd8 substrate; Q96LD8; recombinant SENP8, Nedd8 substrate fluorescence; inhibition, % at 20 µM; 360,000 tested, 0.64% active; AID 602440; in the data active = inhibition mostly above about 40%, no sharp cut-off; inactive = mostly below about 27%
PPC-1+TRAIL kill – compounds killing PPC-1 cancer cells with TRAIL present (potentiator screen, no TRAIL-free arm); AID 1443; cell killing (% activity), % at 4 µM or 5 µM; 220,000 tested, 0.41% active; PPC-1 cells + TRAIL, ATPLite viability luminescence;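 active = cell killing above 50% in the first pass at 4 µM, then a duplicate retest at 5 µM averaging 50% or more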
SENP7 inh – inhibitors of human SENP7 protease | Q9BQF6 | recombinant SENP7, Z-RLRGG-aminoluciferin luminescence, 40 min | inhibition, % at 5 µM | 330,000 tested, 1.5% active | AID 434973;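 active = inhibition above about 50% at the single test dose, limit read from the data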
Each line names hits and unclear results; the compound was inactive in the other large screens.

CN(C)c1cccc2c1c(NC(=O)Nc1ccccc1)nn2C	none
O=C(Cn1ncc(Cl)c(Cl)c1=O)c1ccc(Cl)cc1	TRAIL sens C8 95 (no result: SENP6 inh, SENP8 block-1, SENP7 inh)
Cn1c2ccccc2c(=O)c2ccc(C#CC3(O)CCCCC3)cc21	TRAIL sens C8 86 (no result: PPC-1+TRAIL kill)
COC(=O)c1nn(-c2ccc(OC)cc2)c(=O)cc1Sc1ccc(C)cc1	none
O=c1c(-c2ccc3c(c2)OCCO3)coc2cc(OC3OC(CO)C(O)C(O)C3O)ccc12 (centres undefined)	TRAIL sens C8 54.4
CCSc1nnc(NC(=O)c2ccccc2C)s1	SENP6 inh 55
Cc1cc(NC(=O)c2cncc(Br)c2)ccc1NC(=O)c1cc2ccccc2o1	TRAIL sens C8 59.8 (no result: PPC-1+TRAIL kill)
COc1ccc(CNC(=O)C[C@@H]2C=C[C@@H](NS(=O)(=O)c3cccc(OC)c3)[C@@H](CO)O2)cc1	none (no result: SENP6 inh, SENP8 block-1, PPC-1+TRAIL kill, SENP7 inh)
COc1ccc2nc(NN=C(C)c3ccccn3)cc(C)c2c1	TRAIL sens C8 69 (no result: SENP6 inh, SENP8 block-1, PPC-1+TRAIL kill, SENP7 inh)
COc1ccc(NC(=O)COC(=O)c2ccc3c(c2)OCO3)c(OC)c1	none (no result: PPC-1+TRAIL kill)
CCc1nc(N)nc(N)c1-c1ccc(N(C)Cc2ccccc2)c([N+](=O)[O-])c1	TRAIL sens C8 70 (no result: SENP6 inh, SENP8 block-1, PPC-1+TRAIL kill, SENP7 inh)
CC1(C(=O)NS(=O)(=O)c2cccc(F)c2)CCN1C(=O)C1(c2ccc(Cl)cc2)CCC1 (centres undefined)	none (no result: SENP6 inh, SENP8 block-1, PPC-1+TRAIL kill, SENP7 inh)
O=C(C1CCCCC1)N1CCCc2ccccc21	none
CCc1ccc(C2C(=O)c3ccccc3C2=O)cc1	none (no result: PPC-1+TRAIL kill)
COc1ccc(/C=N/Nc2cc(C)nc3ccc(OC)cc23)c(OC)c1	TRAIL sens C8 89.3 (no result: PPC-1+TRAIL kill)
CC(=O)c1ccc(NC(=O)CSc2nc(N)c3cc4c(nc3n2)CCCC4)cc1	TRAIL sens C8 51.6
O=C(COc1ccc(/C=N/NC(=O)c2cc3ccccc3o2)cc1Cl)Nc1ccccc1	TRAIL sens C8 93
N/C(=N\O)c1cn(Cc2ccccc2Cl)c2ccccc12	none (no result: PPC-1+TRAIL kill)
Cc1ccccc1NC1=C(C(=O)c2ccccc2)N(C)S(=O)(=O)c2ccccc21	SENP8 block-2 42.6
CCC1(c2ccc(F)cc2)NC(=O)N(CC(=O)Nc2ccc(S(N)(=O)=O)cc2)C1=O (centres undefined)	none
Cc1cccc(-c2nc3c(c(=O)c4ccccc4n3C)c(=O)n2-c2ccccc2)c1	none
Nc1c(Cl)ncnc1N/N=C/c1ccc(O)cc1	SENP6 inh 96, SENP8 block-1 95, SENP7 inh 96
CC1CCN(c2nc3ccc(C(=O)O)cc3s2)CC1	SENP6 inh 97, SENP8 block-1 97, SENP7 inh 96
COc1cc(C(c2c(C)[nH][nH]c2=O)c2c(C)[nH][nH]c2=O)ccc1OC(C)C	none
Cc1csc(NC(=O)c2ccccc2C(=O)O)n1	none
O=C(NCCc1nc2ccccc2[nH]1)c1ccc(Br)o1	none (no result: PPC-1+TRAIL kill)
O=C(COc1cccc([N+](=O)[O-])c1)NN1C(=O)c2ccccc2C1=O	none (no result: PPC-1+TRAIL kill)
Cc1ccc(Cn2ccsc2=NC(=O)COC(=O)c2ccc(NC(=O)CC#N)cc2)cc1	none (no result: PPC-1+TRAIL kill)
COC(=O)c1ccc2c(c1)C(C)(C)C(/C=C/c1ccc(O)cc1)=[N+]2C	TRAIL sens C8 51.5
COc1cc(C)ccc1S(=O)(=O)NC(=O)C1(C)CCN1C(=O)Cc1ccccc1Cl (centres undefined)	none (no result: SENP6 inh, SENP8 block-1, PPC-1+TRAIL kill, SENP7 inh)
Cc1ccc2nc(N(CCCN(C)C)C(=O)c3ccc(S(=O)(=O)N4CCc5ccccc5C4)cc3)sc2c1	TRAIL sens C8 77 (no result: PPC-1+TRAIL kill)
CCCn1c(NC(=O)c2ccc(C)cc2)nc2ccccc21	none
C#CCOCCOCCOCCNc1nc(N2CCN(C(=O)CCCCCCCCCCNC(=O)Cn3cc(CCCCCN)nn3)CC2)nc(N2CCN(C(=O)CCCCCCCCCCNC(=O)[C@H]([C@@H](C)CC)n3cc(CCCCCN)nn3)CC2)n1	TRAIL sens C8 75 (no result: PPC-1+TRAIL kill)
O=C(Nc1nc(-c2nc3ccccc3s2)cs1)C1CC1	TRAIL sens C8 52.4
CC(Sc1nncs1)C(=O)Nc1ccc(Cl)cn1 (centres undefined)	none
Cn1ncc2c(O/N=C(\N)c3ccc(C(C)(C)C)cc3)ncnc21	TRAIL sens C8 92
C#CCOCCOCCOCCNc1nc(N2CCN(C(=O)CCCCCCCCCCNC(=O)[C@H]([C@@H](C)CC)n3cc(CCCCCN)nn3)CC2)nc(N2CCN(C(=O)CCCCCCCCCCNC(=O)[C@@H]([C@H](C)O)n3cc(C)nn3)CC2)n1	TRAIL sens C8 91.7 (no result: PPC-1+TRAIL kill)
COc1ccc([N+](=O)[O-])cc1N(CC(=O)Nc1ccccc1C(=O)NC(C)C)S(C)(=O)=O	none
O=C(/C(=C(\[O-])c1ccccc1)[n+]1ccc2ccccc2c1)c1ccccc1	none (no result: SENP6 inh, SENP8 block-1, SENP7 inh)
N#C/C(=C\c1ccc(O)c(O)c1)C(=O)Nc1ccccc1	SENP6 inh 79, SENP8 block-1 71 (no result: PPC-1+TRAIL kill)
CC1(C)Oc2ccc3ccc(=O)oc3c2C[C@H]1O	none
CCCCn1c(NC(=O)c2ccco2)c(S(=O)(=O)c2ccc(C)cc2)c2nc3ccccc3nc21	none (no result: SENP6 inh, SENP8 block-1, SENP7 inh)
Cc1ccc(C)c(SCC(=O)OCC(=O)NCCNC(=O)COC(=O)CSc2cc(C)ccc2C)c1	none (no result: PPC-1+TRAIL kill)
C/C(=N\NC(=O)COc1ccc(C(C)(C)C)cc1)c1ccc(-n2ccnc2)cc1	TRAIL sens C8 59.2
Cc1cc(C(=O)COC(=O)c2ccc[nH]c2=O)c(C)n1-c1ccccc1	TRAIL sens C8 72, PPC-1+TRAIL kill 62
COC(=O)c1cccc(NC(=O)c2cc3ccccc3o2)c1	TRAIL sens C8 50.1 (no result: PPC-1+TRAIL kill)
COc1ccc2cc1Oc1ccc(cc1)C[C@H]1c3c(cc(OC)c4c3Oc3c(ccc5c3[C@H](C2)N(C)CC5)O4)CCN1C	TRAIL sens C8 88 (no result: PPC-1+TRAIL kill)
Cc1ccc(N(CCC#N)C(=O)CCl)cc1C	TRAIL sens C8 87
CCOc1cc(C(c2c(C)[nH][nH]c2=O)c2c(C)[nH][nH]c2=O)ccc1OCc1ccc([N+](=O)[O-])cc1	SENP8 block-2 37.4
Cc1cccn2c1nc(=S)n2C(=O)c1ccco1	none (no result: SENP6 inh, SENP8 block-1, SENP7 inh)
Cc1ccc(Cn2c(N3CCN(C)CC3)nc3c2c(=O)[nH]c(=O)n3C)cc1	none (no result: PPC-1+TRAIL kill)
CCOC(=O)C1CCN(Cc2ccccn2)CC1	none (no result: TRAIL sens C8, SENP8 block-2, PPC-1+TRAIL kill)
CCCCN(CC)S(=O)(=O)c1ccc(C(=O)N=c2sc3cc(NC(C)=O)ccc3n2C)cc1	TRAIL sens C8 61.3
Cc1cc(C)cc(Nc2nc3ccccc3c(=O)[nH]2)c1	none
O=C(N=Nc1ccc(NOC(=O)c2ccccc2Br)cc1)c1ccccc1O	SENP6 inh 91, SENP8 block-1 86, SENP7 inh 63 (no result: TRAIL sens C8, SENP8 block-2)
C(=C\c1ccco1)/c1nc2ccccc2[nH]1	TRAIL sens C8 51
Cn1c(NCc2ccc(Cl)cc2)nc2ccccc21	none
COc1cccc(C(=O)Nc2cccc(C(C)=O)c2)c1	none
CCOC(=O)c1cnc(/N=C/N(C)C)s1	none
Fc1ccc(Cn2ccc(-c3cnc(-c4ccccc4)s3)n2)cc1	none
CCN(CC)S(=O)(=O)c1ccc(C(=O)OCC(=O)Nc2ccc(-c3nc4ccc(C)cc4s3)cc2)cc1	TRAIL sens C8 74.9
O=C(Nc1cccc(Cl)c1)c1cc(N=Nc2ccc([N+](=O)[O-])cc2Cl)ccc1O	SENP8 block-2 43.1
CC(/C=C/c1ccccc1)=N/NC(=O)c1cc([N+](=O)[O-])cc([N+](=O)[O-])c1	TRAIL sens C8 52 (no result: SENP6 inh, SENP8 block-1, SENP7 inh)
c1ccc(-c2nc3cccnc3nc2-c2ccccc2)cc1	none (no result: PPC-1+TRAIL kill)
Cc1ccccc1-c1cc2nc(NCc3ccccc3F)n(C)c(=O)c2s1	none (no result: SENP6 inh, SENP8 block-1, PPC-1+TRAIL kill, SENP7 inh)
COC(=O)c1ccc2c(c1)C(C)(C)C(/C=C/c1ccc(OC)c(OC)c1OC)=[N+]2C	TRAIL sens C8 67.5
Cc1ccc(C(=O)Sc2cccccc2=O)cc1	TRAIL sens C8 61 (no result: PPC-1+TRAIL kill)
CCC(=O)Oc1ccc(NC(=O)c2ccc(S(=O)(=O)N3CCCC3)cc2)cc1	none (no result: SENP6 inh, SENP8 block-1, PPC-1+TRAIL kill, SENP7 inh)
